This is a sample that favours compounds with a hit; in the whole collection about 0.84% have one here.
Redox H2O2 prof – compounds producing H2O2 with reducing agent – biochemical, NIH compound library profiling, artefact control for MLSCN library redox annotation, primary screen | DTT-dependent redox cycling H2O2, phenol red/HRP absorbance; 100% = 100 µM peroxide control, 0% = buffer | hit rate 0.03% among 200,000 | activation, % at 10 µM;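 active = activation of at least 50% relative to the plate's high and low controls in the primary single-dose screen; inactive = activation below 50%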;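 also: compound incubated with DTT at 0.8 mM final as the reducing agent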
Tb hexokinase – blocks Trypanosoma brucei hexokinase 1 activity; recombinant TbHK1, G6PDH-coupled NADH A340; inhibition, % at 10 µM; hit rate 0.11% among 220,000; AID 1430;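 active = inhibition of 50% or more in the single-dose primary screen; inactive = inhibition below 50%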
S1P3 antag-1 – S1P3 (human) receptor antagonism; hit rate 0.27% among 170,000; inhibition, % at 4.98 µM; CHO S1P3 NFAT-BLA reporter, FRET fluorescence, antagonist mode; Q99500;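 active = inhibition above the plate cutoff, the mean inhibition of test wells on that plate plus 3 SD, cut at about 28% in these data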;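 also: cells challenged with S1P at its EC80 of 0.8 µM; blue over green emission ratio from cleaved BLA substrate after 4 h stimulation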
Target sequence (Q99500 whole entry, looked up): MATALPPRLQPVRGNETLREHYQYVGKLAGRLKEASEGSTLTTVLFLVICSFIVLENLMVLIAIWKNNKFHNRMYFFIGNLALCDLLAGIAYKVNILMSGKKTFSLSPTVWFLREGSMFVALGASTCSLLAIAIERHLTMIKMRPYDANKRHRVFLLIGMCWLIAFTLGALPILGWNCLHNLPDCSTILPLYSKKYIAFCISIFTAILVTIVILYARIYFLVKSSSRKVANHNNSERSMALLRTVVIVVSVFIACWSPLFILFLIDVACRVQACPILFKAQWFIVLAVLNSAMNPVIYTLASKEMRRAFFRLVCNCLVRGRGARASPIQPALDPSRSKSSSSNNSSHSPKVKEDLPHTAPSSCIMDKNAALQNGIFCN
G6PDH CS – counter-screen for G6PDH assay hits: L. mesenteroides G6PDH inhibition; Purified L. mesenteroides G6PDH, diaphorase/resazurin coupled fluorescence, 45 min; AID 1020; hit rate 0.12% among 200,000; inhibition, % at 5 µM; in the data active = inhibition above about 50%
p97 ATPase inh – blocks human p97 ATPase activity; P55072; recombinant p97 ATPase, Kinase-Glo ATP luminescence, 3 h; inhibition, % at 8 µM; hit rate 0.42% among 220,000; AID 1481; in the data active = inhibition above about 15%
S1P3 antag-2 – confirmation of human S1P3 receptor antagonists; CHO S1P3 NFAT-BLA reporter, FRET, antagonist mode; inhibition, % at 4.98 µM; shares compounds with S1P3 antag-1; hit rate 30% among 240;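 active = inhibition above the hit threshold that was computed for the earlier primary screen, cut at about 30% in these data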
Of the large screens only hits and unclear results are named; the others gave an inactive call (follow-up assays come after a bar, where shown).

Cc1cc2c(cc1C)[n+](C)cn2CC(O)COCc1ccccc1 (configuration not stated)	none (no result: S1P3 antag-1)
O=C(Nc1ccc(Cl)cc1)C1CC2CCCC(C1)C2=O (configuration not stated)	none
Cc1ccccc1C(=O)NC(=S)Nc1ccccc1C(=O)O	none
Cc1ccc(NC(=O)/C(C#N)=C/c2cccs2)c(C)c1	none (no result: S1P3 antag-1)
C=CCOC(=O)CCC(=O)Nc1cccc2ccccc12	none
CCOC(=O)c1nnn(-c2nonc2N)c1CSc1ccccc1	none (no result: S1P3 antag-1)
CCOC(=O)C1=C(Cc2ccc(C)cc2)C(=O)c2ccccc2C1=O	G6PDH CS 53.7 (no result: S1P3 antag-1)
C=CCNc1nc(-c2ccc([N+](=O)[O-])cc2)cs1	S1P3 antag-1 29.4 | S1P3 antag-2 inactive
O=C(COC(=O)c1ccccc1)NCCC1=CCCCC1	none
COC(=O)c1ccccc1NC(=S)NC(=O)c1ccc(C)cc1	none
COc1cccc(OC)c1C(=O)Nc1nc2cc3c(cc2s1)OCO3	S1P3 antag-1 32.5 (no result: Redox H2O2 prof, G6PDH CS) | S1P3 antag-2 inactive
COCCN(Cc1cc2cc(C)ccc2nc1Cl)C(=O)Nc1ccccc1C	none (no result: S1P3 antag-1)
Fc1ccc(CNC(=S)Nc2cccc(Cl)c2)cc1	S1P3 antag-1 28.5 | S1P3 antag-2 inactive
Cc1ccc2[nH]c3c(NCc4ccco4)ncnc3c2c1	S1P3 antag-1 59.3
CCOC(=O)CON1C(=O)C(=O)N(OCC(=O)OCC)[C@H]2CCCC[C@H]21	none (no result: Redox H2O2 prof, G6PDH CS)
CCSc1nnc(NC(=O)c2cccc(S(=O)(=O)N(C)c3ccccc3)c2)s1	none
CC(=O)c1ccc(Nc2c3c(nc4ccccc24)CCCC3)cc1	S1P3 antag-1 29.0 (no result: Redox H2O2 prof, G6PDH CS) | S1P3 antag-2 inactive
Cc1[nH]c2ccccc2c1/C=N/Nc1ccc([N+](=O)[O-])cc1	S1P3 antag-1 40.2 | S1P3 antag-2 inactive
CCCn1nc([N+](=O)[O-])c(C(C#N)c2nc3ccccc3o2)c(Cl)c1=O (configuration not stated)	none
COc1ccc(CCn2c(N)c(C(=O)NCc3ccco3)c3nc4ccccc4nc32)cc1OC	none
O=C(COC(=O)CCCOc1ccc(Cl)cc1Cl)Nc1cccc(Cl)c1	S1P3 antag-1 42.8 | S1P3 antag-2 inactive
Cc1ccc(NC(=O)C(Cc2ccccc2)n2cccc2)cc1 (configuration not stated)	none (no result: Redox H2O2 prof, G6PDH CS)
Cc1ccc(-c2noc(CN(C(=O)CCCCCN3C(=O)c4ccccc4C3=O)C(C)C)n2)cc1	none
O=C(CSc1nc2ccccc2c(=O)n1-c1ccc(F)c(Cl)c1)Nc1cccc(S(=O)(=O)N2CCOCC2)c1	none
O=C(Nc1ccc(F)cc1)C(Cc1ccccc1)n1cccc1 (configuration not stated)	S1P3 antag-1 36.3 (no result: Redox H2O2 prof, G6PDH CS) | S1P3 antag-2 inactive
CN(C(=O)CC1C(=O)NCCN1CC(c1ccccc1)c1ccccc1)C(C1CC1)C1CC1 (configuration not stated)	S1P3 antag-1 28.9 (no result: Redox H2O2 prof, G6PDH CS) | S1P3 antag-2 inactive
CC(Oc1ccccc1Cl)C(=O)N1CCOCC1 (configuration not stated)	S1P3 antag-1 45.7 | S1P3 antag-2 inactive
CCOc1ccc(NC(=O)Nc2cc(OCC(F)(F)F)cc(OCC(F)(F)F)c2)cc1	none
CCCNC1=C(N(C(C)=O)c2cccc(F)c2)C(=O)c2ccccc2C1=O	G6PDH CS 52.4
O=C(C1=C(c2ccccc2)C(=O)c2ccccc2C1=O)c1ccccc1	G6PDH CS 57.7
CCCCCn1c(N)c(C#N)c2nc3ccccc3nc21	none
Cc1ccc(NC(=O)C(OC(=O)c2ccc(C=O)cc2)c2ccccc2)cc1Cl (configuration not stated)	S1P3 antag-1 29.6 | S1P3 antag-2 inactive
O=C(N/N=C/c1cn(-c2ccccc2)nc1-c1cc2ccccc2o1)c1c[nH]c2ccccc12	S1P3 antag-1 31.2 | S1P3 antag-2 inactive
O=C(COC(=O)c1cnc(Cl)c(Cl)c1)NCCC1=CCCCC1	S1P3 antag-1 32.7 | S1P3 antag-2 inactive
CSc1ccc(/C=C/c2cc(=O)c3ccccc3[nH]2)cc1	S1P3 antag-1 29.7 | S1P3 antag-2 inactive
CC(=O)Nc1ncc(Cc2cccc(Cl)c2)s1	S1P3 antag-1 28.5 | S1P3 antag-2 inactive
CCO[C@H]1OC(C(=O)NC2CC2)=C[C@@H](c2c[nH]c3ccccc23)[C@@H]1CCCO	none (no result: Redox H2O2 prof, S1P3 antag-1, G6PDH CS, p97 ATPase inh)
COCC(C)NC(C(=O)Nc1ccc(C)c(Cl)c1)c1ccccc1 (configuration not stated)	none (no result: S1P3 antag-1)
CCCCN(CCCC)C(=O)c1cc2ccccc2c(=O)o1	none
COc1cccc(CN(CC2CCCO2)S(=O)(=O)c2ccc(S(=O)(=O)N(C)C)cc2)c1 (configuration not stated)	p97 ATPase inh 14.7 (no result: S1P3 antag-1)
CC1CCCC(NC(=O)CCn2c(=S)oc3ccccc32)C1C (configuration not stated)	none (no result: Redox H2O2 prof, G6PDH CS)
CCOC(=O)C1=C(Cc2ccc(OC)cc2)C(=O)c2ccccc2C1=O	G6PDH CS 57.0 (no result: S1P3 antag-1)
Cc1nn(-c2ccccc2)c(Cl)c1/C=N/NC(=O)c1ccc(CNc2ccccc2)o1	S1P3 antag-1 28.2 | S1P3 antag-2 inactive
CCCC[C@@H]1C[C@H]1[C@@H](NC(=O)c1cccs1)c1ccc(Cl)cc1	S1P3 antag-1 47.7 | S1P3 antag-2 69.4
COc1cccc(-c2cc(C(=O)Nc3c(C)nn(Cc4ccccc4)c3C)no2)c1	S1P3 antag-1 53.6
CCOC(=O)c1nnn(-c2nonc2N)c1COc1cc(C)c(Cl)c(C)c1	S1P3 antag-1 57.7
O=C(Nc1ccc(F)cc1)Nc1cc(OCC(F)(F)F)cc(OCC(F)(F)F)c1	S1P3 antag-1 34.8 | S1P3 antag-2 inactive
CNCc1ccccc1Sc1ccc(O)c(O)c1	G6PDH CS 50.5
COC(=O)c1cccc(C23CC4(C2)[C@H](CN(CC2CCCCC2)[C@@H]4c2ccccc2)C3c2ccccc2)c1 (some centres not stated)	none (no result: Redox H2O2 prof, S1P3 antag-1, G6PDH CS, p97 ATPase inh)
COc1ccccc1C(=O)Nc1nc2cc3c(cc2s1)OCO3	none (no result: Redox H2O2 prof, G6PDH CS)
Cc1cc(C)c(S(=O)(=O)NCc2ccncc2)c(C)c1	none (no result: S1P3 antag-1)
S=c1[nH]nc(-c2ccccc2)n1/N=C/C=C/c1ccco1	none
COCCNC(=S)N/N=C/c1ccc(-c2ccc([N+](=O)[O-])cc2)o1	S1P3 antag-1 31.0 (no result: Redox H2O2 prof, G6PDH CS) | S1P3 antag-2 31.8
CN1CCN(c2ccccc2NC(=O)c2ccccc2F)CC1	none (no result: Redox H2O2 prof, G6PDH CS)
Cc1ccccc1C(=O)N1CCN(c2ccc(NC(=O)c3ccc4c(c3)OCO4)cc2)CC1	S1P3 antag-1 29.7 | S1P3 antag-2 36.0
CCCCC(=O)Nc1ccc(C(=O)NNC(=S)NC(=O)c2ccccc2[N+](=O)[O-])cc1	none
CCN(Cc1ccccc1)C(c1ccc(C(F)(F)F)cc1)c1nnnn1C(C)(C)C (configuration not stated)	none (no result: S1P3 antag-1, G6PDH CS)
COc1cc(/C=C(/C#N)C(=O)c2c(C)[nH]c3ccccc23)ccc1OCC#N	S1P3 antag-1 30.4 (no result: Redox H2O2 prof, G6PDH CS) | S1P3 antag-2 inactive
C/C(=N/NC(=O)c1cc(-c2ccc(Cl)s2)[nH]n1)c1ccco1	S1P3 antag-1 31.6 (no result: Redox H2O2 prof, G6PDH CS) | S1P3 antag-2 inactive
COc1cc(CNc2ncnc3c2[nH]c2ccc(C)cc23)cc(OC)c1	none (no result: Redox H2O2 prof, G6PDH CS)
Cc1ccc(S(=O)(=O)NCc2ccncc2)c(C)c1C	S1P3 antag-1 34.9 | S1P3 antag-2 inactive
